Bioassay records: PubChem, National Center for Advancing Translational Sciences (NCATS)
BAZ2B block – qHTS Assay for Inhibitors of BAZ2B; Bromodomain adjacent to zinc finger domain protein 2B (Homo sapiens), Q9UIF8; AlphaScreen BAZ2B-H3K14Ac peptide displacement; Potency, µM (top dose mostly 114 µM), inactives show at the top dose activity change, negative = inhibition, actives largely listed as inhibitors; hit rate 4.4% among 360,000; AID 504333, 2011; also: % is scaled to controls: 0 for no effect and ±100 for the full control effect; nearly all actives have a fitted effect of over 60% in size
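In this displacement format the biotinylated H3(5-23) peptide acetylated at Lys14 serves as ligand at 50 nM, with BAZ2B at 50 nM in PBS pH 7.4 containing 0.01% Tween-20. Donor and acceptor beads are 10 ug/mL final.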
JMJD2A Tudor inh – qHTS Assay for Inhibitors of JMJD2A-Tudor Domain | Lysine-specific demethylase 4A (Homo sapiens), O75164 | AlphaScreen JMJD2A-Tudor / H3K4me3 peptide binding | Potency, µM (series often up to 114 µM), inactives show at the highest dose activity change, negative = inhibition, most hits filed as inhibitors | hit rate 4.4% among 390,000 | AID 504339, 2011; also: % is scaled to controls: 0 for no effect and ±100 for the full control effect; nearly all actives have a fitted effect of over 50% in size
Target sequence (O75164 whole entry, looked up, the tested form may be a part): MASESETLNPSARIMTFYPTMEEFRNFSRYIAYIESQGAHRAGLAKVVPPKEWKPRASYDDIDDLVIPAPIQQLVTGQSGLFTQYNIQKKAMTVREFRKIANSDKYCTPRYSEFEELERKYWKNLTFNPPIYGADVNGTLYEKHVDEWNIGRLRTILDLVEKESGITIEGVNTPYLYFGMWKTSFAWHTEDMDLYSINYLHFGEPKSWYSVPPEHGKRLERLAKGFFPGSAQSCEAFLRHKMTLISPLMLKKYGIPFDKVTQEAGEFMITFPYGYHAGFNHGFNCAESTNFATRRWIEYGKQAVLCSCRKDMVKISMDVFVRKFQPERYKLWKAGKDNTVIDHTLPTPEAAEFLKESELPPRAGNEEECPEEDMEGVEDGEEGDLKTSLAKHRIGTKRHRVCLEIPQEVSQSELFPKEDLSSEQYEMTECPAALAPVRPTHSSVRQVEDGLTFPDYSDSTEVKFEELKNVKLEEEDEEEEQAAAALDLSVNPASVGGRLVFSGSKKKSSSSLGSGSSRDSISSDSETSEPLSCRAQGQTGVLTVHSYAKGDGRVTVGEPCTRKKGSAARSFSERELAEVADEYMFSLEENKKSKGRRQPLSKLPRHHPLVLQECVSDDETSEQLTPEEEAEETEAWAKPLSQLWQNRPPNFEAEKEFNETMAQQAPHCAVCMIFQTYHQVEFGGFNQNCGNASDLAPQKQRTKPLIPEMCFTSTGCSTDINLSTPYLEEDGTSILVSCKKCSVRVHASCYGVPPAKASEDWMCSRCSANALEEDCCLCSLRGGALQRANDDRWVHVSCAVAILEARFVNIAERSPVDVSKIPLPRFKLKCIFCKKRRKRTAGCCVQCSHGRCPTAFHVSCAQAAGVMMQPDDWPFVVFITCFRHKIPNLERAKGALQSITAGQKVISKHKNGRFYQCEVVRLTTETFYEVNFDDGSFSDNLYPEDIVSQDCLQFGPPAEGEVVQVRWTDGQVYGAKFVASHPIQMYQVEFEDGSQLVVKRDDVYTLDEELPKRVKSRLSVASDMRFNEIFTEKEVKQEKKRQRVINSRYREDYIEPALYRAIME
G9a inh – qHTS Assay for Inhibitors of Histone Lysine Methyltransferase G9a | hit rate 8.8% among 350,000 | Potency, µM (highest dose often 102 µM), for inactives: top-dose activity, negative = inhibition, actives largely listed as inhibitors | G9a H3K9 monomethylation, AlphaScreen, 2 h | Histone-lysine N-methyltransferase EHMT2 (Homo sapiens), Q96KQ7; also: % is scaled to controls: 0 for no effect and ±100 for the full control effect; nearly all actives have a fitted effect of over 75% in size
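Signal arises when biotinylated H3K9 peptide, once monomethylated, bridges streptavidin donor and antibody-captured acceptor beads. Enzyme at 20 nM was preincubated 15 min with test compounds; peptide 500 nM and SAM 20 uM then reacted for 2 h.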
HP1b binding inh – HTS for Inhibitors of HP1-beta Chromodomain Interactions with Methylated Histone Tails; Chromobox protein homolog 1 (Homo sapiens), P83916; AlphaScreen HP1-beta / biotin-H3K9me3 peptide binding; Potency, µM (doses to about 114 µM), for the others: at the highest dose activity change, negative = inhibition, actives largely listed as inhibitors; hit rate 0.56% among 390,000; AID 540317, 2011; also: nearly all actives have a fitted effect of over 70% in size
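HP1-beta protein (50 nM final) preincubated 30 min at room temperature with biotinylated H3(1-18)K9me3 peptide (50 nM) in PBS pH 7.4, 0.01% Tween-20, then compound added for 30 min. AlphaScreen streptavidin donor/nickel chelate acceptor beads (10 ug/mL final), 30 min dark, luminescence read.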
Sfp PPTase inh – qHTS Assay for Inhibitors of Bacillus subtilis Sfp phosphopantetheinyl transferase (PPTase) | hit rate 3.5% among 310,000 | Potency, µM, inactives show largest response in the series, negative = inhibition, actives largely listed as inhibitors | 4'-phosphopantetheinyl transferase ffp (Bacillus subtilis), Q9F4F7 | Biochemical Sfp PPTase activity, qHTS;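 also: the enzyme is Sfp with the accession as filed and its product quenches rhodamine fluorescence; 0% = enzyme reaction without inhibitor and -100% = no enzyme wells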
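With Hepes-Na pH 7.6 buffer containing 10 mM MgCl2, Sfp (15 nM) modified BHQ-2-YbbR (12.5 uM) using rhodamine-CoA (5 uM). Two reads 30 minutes apart at 525/598 nm yielded each well's rate.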
* hit, by the source's call; ? = inconclusive; · = no result shown; [ ] = another dose, or the depositor's remark. Shown are actives, neighbours in structure and some others; about 12% of the full set was active somewhere. Calls follow the shape of the dose curve; as a rule, active = well fitted curve in the direction sought with a large enough effect; inconclusive = small, poorly fitted or top-dose-only effect, or another doubt; inactive = no such curve, though single readings can be large; an effect the other way counts as inactive or inconclusive. Potency is read from the fitted curve at half-maximal effect.

SMILES	BAZ2B block	JMJD2A Tudor inh	G9a inh	HP1b binding inh	Sfp PPTase inh
Cc1cccc(N2CCN(C(=O)CN3CCOc4ccccc43)CC2C)c1 (stereo not given)	?	?	50µM*	-15%	9%
O=C(CN1CCN(S(=O)(=O)c2ccc(Cl)cc2)CC1)c1ccc(O)c(O)c1	?	18µM*	·	-18%[57 µM]	56µM*
O=C(CN1C(=O)CSC1=O)Nc1ccc(N2CCOCC2)cc1	7%	0%	16µM*	20%	-12%
S=C(NCCCc1cnc[nH]1)NCCCN(Cc1ccc(Cl)cc1)c1ccc(-c2ccccc2)cn1	·	50µM*	·	?	·
CC1=C(C(=O)Nc2ccccc2)C2(CCCCC2)C(C#N)=C(S)N1	-32%	-34%	7.9µM*	2%	32µM*
CSc1sccc1/C=C(/C#N)C(=O)c1ccco1	-22%	-21%	?	-22%	-9%
O=C(Nc1ccc(N2CCCC2)c(Cl)c1)c1ccc(Br)o1	?	?	14µM*	3%	79µM*
C=C(C)C1CC=C(C)/C(=N/NC(=O)c2ccoc2C)C1 (stereo not given)	-2%	-9%	15%[59 µM]	19%	24%
CCN(CCO)Cc1cc(=O)oc2cc3c(cc12)CCC3	-25%	-4%	40µM*	37%	9%
Cc1cccc(C(=O)NC(=S)Nc2ccc3[nH]c(=O)[nH]c3c2)c1	-12%	-14%	?	3%	0%
C=CCn1c(C(CCCC)CC(O)COCCC)n[nH]c1=S (stereo not given)	14%	-3%	?	44%	-17%
Cc1ccc(S(=O)(=O)Nc2ccccc2-c2ccccc2NS(=O)(=O)c2ccc(C)cc2)cc1	-50%	-16%	-26%	20%	5%
CCOc1cccc(/C=C/c2ccc3cccc(O)c3n2)c1OC	-8%	7%	18%[2.33 µM]	18%[57 µM]	79µM*
COc1cc(C2C(C(=O)c3ccco3)=C(O)C(=O)N2Cc2cccnc2)cc(OC)c1OC (stereo not given)	-35%	89µM*	·	6%	-9%
COc1cc2c(cc1OC)CN(Cc1ccc(OC)c(C)c1OC)CC2	50µM*	1.6µM*	?	-56%	0%
C[n+]1cc[nH]c1SCC(=O)c1ccc(Cl)cc1	·	-17%	32µM*	13%	?
Cc1c(NC(=O)c2ccccc2F)c(=O)n(-c2ccccc2)n1C	0%	-5%	4%[59 µM]	8%	14%
CCOC(=O)Cn1c(=O)n(Cc2ccco2)c(=O)c2ccc(C(=O)NCCc3ccccc3)cc21	-4%	-23%	-17%[0.0925 µM]	5%	56µM*
Cc1ccc(C2(C)NC(=O)N(CC(=O)Nc3ccc4c(c3)CCC4)C2=O)cc1 (stereo not given)	8%	-16%	-4%[59 µM]	19%	·
CCOc1ccc(-c2nnc3ccc(SCC(=O)N4CCCCC4)nn23)cc1	8%	-9%	35µM*	66%	14%
CS(=O)(=O)Nc1ccc(S(=O)(=O)N2CCCCCC2)cc1	11%	-10%	15%	32%	-9%
S=C(NCc1ccco1)Nc1ccc(Oc2ccccc2)cc1	?	-23%	·	?	20µM*
CCCC(c1nnnn1C(C)(C)CC)N1CCN(C(=O)c2ccco2)CC1 (stereo not given)	-8%	-28%	89µM*	6%	-12%
Cn1c(N)c(C(=O)COC(=O)c2nc(Cl)ccc2Cl)c(=O)n(C)c1=O	-3%	-20%	3%	26%	7%
CC(C)c1ccccc1NC(=S)N1CCN(Cc2ccc3c(c2)OCO3)CC1	?	-24%	-35%	10%	0%
SMILES	BAZ2B block	JMJD2A Tudor inh	G9a inh	HP1b binding inh	Sfp PPTase inh
O=C(Nc1cc(Cl)ccc1F)c1ccc(-n2cncn2)c([N+](=O)[O-])c1	-6%	-27%	56µM*	8%	·
COc1ccc(C(=O)Nc2nnc(-c3ccccc3)s2)cc1	-12%	-31%	·	8%	0%
CC[n+]1c(/C=C/c2ccc(OC(C)=O)c(OC)c2)ccc2ccccc21	-8%	?	25µM*	-27%	-15%
CCC(C)NC(=S)N1CCN(Cc2ccccc2)CC1 (stereo not given)	0%	?	0%	79µM*	5%
CCOC(=O)C1=C(C)N=c2s/c(=C\c3ccc(OCC(=O)O)c(OC)c3)c(=O)n2C1c1ccc(OC)cc1 (stereo not given)	79µM*	79µM*	56µM*	8%	-2%
CCn1c(SCC(=O)Nc2ccc(N(C)C)cc2)nnc1C1CC1	-20%	-9%	40µM*	13%	17%
FC(F)(F)c1cccc(CNc2ncccc2-c2nc3cc(Cl)ccc3o2)c1	63%	146%	156%	269%	8%
COc1c(N2CCN[C@H](C)C2)c(F)cc2c(=O)c(C(=O)O)cn(C3CC3)c12	0%	-17%	·	10%	3%
O=S(=O)(c1cccc2nsnc12)N1CCc2ccccc21	71µM*	?	?	-14%	-8%
CCOc1ccc(C(=O)c2ccc(OCC)c(N)c2)cc1N	-29%	?	-11%	-12%	5%
O=C(CCc1ccccc1)NNC(=O)c1ccccc1C(=O)O	1%	-8%	10µM*	37%	2%
Cc1ccc(NC(=O)[C@@H]2CCCN2C(=O)[C@@H]2Cc3ccccc3CN2)c(C)c1	-17%	-10%	50µM*	37%	13%
COc1ccc(Nc2nc(N)c(C(=O)c3ccc(F)cc3)s2)cc1	21%	?	?	-4%	?
O=C(CNC(=S)NC(=O)c1ccc(Br)o1)c1ccccc1	5%	-11%	-4%[59 µM]	-11%	19%
CCOCc1cc(CN2CCN(c3cccc(Cl)c3)CC2)c(O)c2ncccc12	13µM*	40µM*	-16%[59 µM]	23%	·
CCc1nnc(NC(=O)c2cc([N+](=O)[O-])ccc2N2CCOCC2)s1	10%	-21%	-3%	-1%	·
Nc1cccc(-c2cn3cc(C(F)(F)F)cc(Cl)c3n2)c1	5%	-24%	7%[59 µM]	2%	7%
COc1ccc(S(=O)(=O)/N=C2/C=CC(=O)C(C)=C2C)cc1	-8%	-35%	?	?	79µM*
COc1ccc(-c2nc(N=Nc3ccc(O)cc3)n[nH]2)cc1	?	?	2%[59 µM]	-18%	6%
